Source: PubChem BioAssay (NCI)
This is part of a sample that, as a whole, favours compounds with a hit. Of some 83,000 tested, about 20% had one in any assay.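 Growth was measured after 48 h exposure to one concentration of compound in 96-well plates. Values under 10 count as active.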 Active and inactive are the calls of the source.

Columns and labels:
Experiment in all cases: NCI-60 one-dose screen, 48 h (100 = growth as untreated, 0 = no growth, -100 = all killed)
[1] = test system: DU-145 prostate; settings: 10 µM
[2] = test system: K-562 leukemia; settings: 10 µM
[3] = test system: MALME-3M melanoma; settings: 10 µM
[4] = test system: MDA-MB-231 breast; settings: 10 µM
[5] = test system: RXF 393 renal; settings: 10 µM
[6] = test system: SF-268 CNS; settings: 10 µM
[7] = test system: SF-539 CNS; settings: 10 µM
[8] = test system: UACC-257 melanoma; settings: 10 µM
[9] = test system: M14 melanoma; settings: 10 µM
[10] = test system: HCT-15 colon; settings: 10 µM
[11] = test system: HT29 colon; settings: 10 µM
[12] = test system: SNB-75 CNS; settings: 10 µM
[13] = test system: SNB-19 CNS; settings: 10 µM
[14] = test system: U251 CNS; settings: 10 µM
[15] = test system: PC-3 prostate; settings: 10 µM
[16] = test system: SK-MEL-5 melanoma; settings: 10 µM
[17] = test system: UACC-62 melanoma; settings: 10 µM unless noted
[18] = test system: LOX IMVI melanoma; settings: 10 µM
[19] = test system: SK-MEL-28 melanoma; settings: 10 µM
[20] = test system: SF-295 CNS; settings: 10 µM

Measured: growth

C#CC(C(C)C)N(CCO)CCCC (stereo not drawn)
inactive: [1] 112% | [2] 102% | [3] 116% | [4] 113% | [5] 100% | [6] 102% | [7] 90.4% | [8] 97.4% | [9] 108% | [10] 94.9% | [11] 117% | [12] 83.6% | [13] 107% | [14] 97.7% | [15] 94.7% | [16] 100% | [17] 107% | [18] 107% | [19] 101%

O=C(NCc1ccco1)Nc1c(Cl)cc(Cl)cc1Cl
inactive: [1] 113% | [2] 106% | [3] 97.3% | [4] 101% | [5] 107% | [6] 104% | [20] 93.5% | [7] 94.7% | [10] 100% | [11] 94.3% | [12] 89.1% | [13] 103% | [15] 91.6% | [16] 100% | [17] 101% | [18] 99.3% | [19] 103%

Cc1cc(/C=C/c2ccc3cc(N(C)C)ccc3[n+]2C)c(C)n1-c1ccccc1
active: [1] -39.2% | [2] 0.995% | [3] -56.9% | [4] -18.9% | [5] -96.2% | [6] -1.17% | [20] -33.6% | [8] -39.5% | [9] -71.3% | [10] -29.5% | [11] 4.1% | [12] -1.13% | [13] 9.5% | [14] -11.9% | [15] -7.89% | [16] -96.8% | [19] -63.9%

O=C(O)CCC(NC(=O)OCc1ccccc1)C(=O)O (stereo not drawn)
inactive: [1] 98.7% | [2] 96.6% | [3] 96.9% | [4] 97% | [5] 109% | [6] 100% | [20] 102% | [7] 111% | [9] 103% | [10] 110% | [11] 105% | [12] 99.5% | [15] 97% | [16] 101% | [17] 90.5% | [18] 98.9% | [19] 109%

CCCCC1C(=O)N(c2ccccc2)N(c2ccccc2)C1=O
inactive: [1] 113% | [2] 99.1% | [3] 97.1% | [4] 103% | [5] 116% | [6] 107% | [20] 110% | [8] 105% | [9] 98.9% | [10] 102% | [11] 104% | [12] 117% | [13] 102% | [14] 105% | [15] 98.9% | [16] 102% | [18] 99.4% | [19] 111%

OC1OC(COC(c2ccccc2)(c2ccccc2)c2ccccc2)C(O)C(O)C1O (stereo not drawn)
inactive: [1] 107% | [2] 95.4% | [3] 90.6% | [4] 91.9% | [5] 95.8% | [6] 97.7% | [20] 96.8% | [7] 102% | [9] 105% | [10] 98.6% | [11] 110% | [12] 72% | [14] 91% | [16] 100% | [17] 85.5% | [18] 93.6% | [19] 91.4%

CCOC(=O)C1=C(Nc2ccc(Br)cc2)C(=O)N(CC)C1
inactive: [1] 107% | [2] 106% | [3] 101% | [4] 81.8% | [5] 92.9% | [6] 96.8% | [20] 87% | [7] 84.9% | [9] 110% | [10] 91.4% | [11] 103% | [12] 94.7% | [13] 84% | [15] 101% | [16] 97.7% | [18] 94.3% | [19] 101%

COc1ccc(/C=C/c2cccc[n+]2C)cc1
inactive: [1] 111% | [2] 100% | [3] 94.6% | [4] 111% | [5] 101% | [6] 97.2% | [20] 99.1% | [7] 103% | [9] 103% | [10] 99.1% | [11] 88% | [12] 83.2% | [14] 77.6% | [15] 87% | [16] 105% | [17] 114% | [18] 94.2% | [19] 109%

C1CNC(C2=NCCN2)=N1
inactive: [1] 100% | [2] 90.4% | [3] 101% | [4] 107% | [5] 113% | [6] 94% | [20] 101% | [7] 98.5% | [9] 103% | [11] 102% | [12] 100% | [13] 112% | [14] 102% | [15] 98.8% | [16] 101% | [17] 104% | [18] 98% | [19] 109%

N#CC(=Nc1cccc(F)c1)C1=C(O)c2ccccc2C1=O
inactive: [1] 105% | [2] 84.4% | [3] 87.1% | [4] 84.5% | [5] 88.9% | [6] 96.5% | [20] 82% | [7] 95.6% | [9] 98.2% | [10] 76% | [11] 105% | [12] 54.3% | [13] 90.4% | [15] 83% | [16] 90.7% | [17] 82.8% | [18] 91.1%

CC(C)=CC(=O)OC(=O)C=C(C)C
inactive: [1] 101% | [2] 99.1% | [3] 101% | [4] 99.6% | [5] 102% | [6] 103% | [20] 111% | [7] 105% | [9] 107% | [10] 102% | [11] 111% | [12] 90.3% | [14] 102% | [15] 98.4% | [16] 98.8% | [17] 98.2% | [18] 109% | [19] 102%

CC(C)(C)n1nc(C2CC2)c(Br)c1NC(=O)c1ccccc1F
inactive: [1] 121% | [2] 91.6% | [3] 107% | [4] 100% | [5] 114% | [6] 112% | [20] 94.9% | [7] 100% | [9] 102% | [10] 93.4% | [11] 103% | [12] 78.4% | [13] 107% | [15] 91.5% | [16] 99.7% | [17] 90.7% | [18] 99.1% | [19] 100%

O=[N+]([O-])c1ccccc1S(=O)c1ccccc1[N+](=O)[O-]
inactive: [1] 106% | [2] 47.9% | [3] 90.4% | [4] 74% | [5] 111% | [6] 88.1% | [20] 79% | [7] 113% | [9] 95.9% | [10] 98.2% | [11] 107% | [12] 83.1% | [13] 106% | [15] 81.1% | [16] 95.7% | [17] 83.3% | [19] 100%

COc1cc(/C=C/C(=O)c2ccccc2)cc(OC)c1OC
active: [20] -24.7% | [18] 2.98%
inactive: [1] 62.5% | [2] 11.4% | [3] 76.8% | [4] 79.1% | [5] 73.2% | [6] 57.9% | [7] 80.8% | [9] 74.6% | [10] 31.4% | [11] 19.1% | [12] 71.2% | [15] 58% | [16] 76.1% | [17] 54.9% | [19] 82.3%

COc1cc(CCN=Cc2ccccc2O)c([N+](=O)[O-])cc1OC
inactive: [1] 113% | [2] 94.9% | [3] 89.5% | [4] 112% | [5] 111% | [6] 100% | [20] 87.4% | [7] 106% | [9] 95.6% | [10] 92.3% | [11] 101% | [12] 96.6% | [13] 99.3% | [15] 98.9% | [16] 101% | [17] 109% | [18] 99.4% | [19] 113%

COCCCNC(=O)c1nnn2c1nc(N)c1cc(Cl)ccc12
inactive: [1] 105% | [2] 34.6% | [3] 65.1% | [4] 100% | [5] 103% | [6] 94.1% | [20] 91.7% | [7] 94% | [9] 79.3% | [10] 85.6% | [11] 73.4% | [12] 70.6% | [13] 102% | [15] 80.6% | [16] 98.4% | [17] 80% | [18] 88.3%

Cc1c(O)cnc2nn(-c3ccccc3)c(=N)n12
inactive: [1] 110% | [2] 101% | [3] 124% | [4] 103% | [5] 111% | [6] 113% | [20] 99.1% | [7] 99.6% | [9] 114% | [10] 100% | [11] 96.3% | [12] 76.4% | [13] 98.5% | [15] 119% | [16] 101% | [17] 106% | [18] 102% | [19] 112%
